Compounds with a hit are over-represented: about 1.6% of the library has one in this group of screens.
gsp ag: qHTS for Agonist of gsp, the Etiologic Mutation Responsible for Fibrous Dysplasia/McCune-Albright Syndrome: qHTS; gsp mutant cells, cAMP HTRF, 30 min; Potency, µM (doses to about 76.9 µM), usual class: activators; hit rate 0.13% among 340,000; active means well fitted activation curve with a large enough effect; inconclusive means small, poorly fitted or top-dose-only effect, or another doubt; inactive means no such curve, though single readings can be large or run the other way; cell line not stated here;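 further: phosphodiesterase inhibitor Ro 20-1724 added with compounds to block cAMP breakdown; nearly all actives have a fitted effect of over 60% in size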
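Cells stably selected in G418 were plated at 2000/well, grown 16-24 hr, then given compounds in DMSO with the PDE inhibitor […] (300 uM solution added) for 30 min at 37C; cAMP was read by HTRF.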
RXFP1 antagonist: qHTS Assay for Antagonists of the Relaxin Receptor RXFP1; activity change, negative = inhibition, % at 57.5 µM; hit rate 0.59% among 350,000; Relaxin receptor 1 (Homo sapiens), Q9HBX9; HEK293-RXFP1, relaxin-stimulated cAMP HTRF, 30 min; hits give low values;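 active means activity change of -60% or lower, but not beyond a set lower limit; inconclusive means change between -60% and -40%, or beyond the set limit; inactive means change above -40%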
Target sequence (Q9HBX9 whole entry, looked up): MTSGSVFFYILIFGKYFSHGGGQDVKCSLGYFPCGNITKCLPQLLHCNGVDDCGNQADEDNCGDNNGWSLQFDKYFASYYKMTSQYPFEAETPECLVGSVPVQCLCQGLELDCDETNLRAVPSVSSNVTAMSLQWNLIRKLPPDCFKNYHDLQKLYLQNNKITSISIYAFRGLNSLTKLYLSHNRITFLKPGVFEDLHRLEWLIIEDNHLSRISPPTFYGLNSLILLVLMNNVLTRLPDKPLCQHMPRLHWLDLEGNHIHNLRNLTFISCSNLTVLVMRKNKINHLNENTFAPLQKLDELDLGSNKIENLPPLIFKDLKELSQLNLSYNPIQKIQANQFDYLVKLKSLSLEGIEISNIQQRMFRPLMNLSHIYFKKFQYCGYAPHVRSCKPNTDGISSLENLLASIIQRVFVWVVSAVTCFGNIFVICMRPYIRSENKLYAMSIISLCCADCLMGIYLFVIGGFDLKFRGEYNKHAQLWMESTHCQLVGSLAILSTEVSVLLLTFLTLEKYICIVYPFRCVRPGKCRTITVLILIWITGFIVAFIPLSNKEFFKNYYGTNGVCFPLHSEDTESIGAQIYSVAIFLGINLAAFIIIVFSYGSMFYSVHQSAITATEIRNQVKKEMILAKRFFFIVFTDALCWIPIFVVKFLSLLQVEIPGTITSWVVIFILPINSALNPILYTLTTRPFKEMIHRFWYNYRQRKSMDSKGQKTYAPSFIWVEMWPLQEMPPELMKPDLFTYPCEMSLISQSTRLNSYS
Coupling enz: qHTS Assay for Inhibitors of Fructose-1,6-bisphosphate Aldolase from Giardia Lamblia: Coupling assay counterscreen | coupling enzyme system counterscreen, AmpLite Red fluorescence | activity change, negative = inhibition, % at 58.2 µM, hits read low | hit rate 0.67% among 290,000; in the data active means activity change below about -30%
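Compounds tested against the coupling enzymes alone at 57.5 uM final; readout was AmpLite Red fluorescence (525/598 nm) after 20 min at RT.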
Giardia killer: Small Molecules that selectively kill Giardia lamblia: qHTS; Giardia lamblia trophozoite viability; activity change, % at 7.66 µM, hits read low; hit rate 0.15% among 340,000; AID 540267, 2011; in the data active means activity change below about -80%; inconclusive means between about -30% and that limit;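 further: parasites exposed to compound for two days anaerobically before the ATP read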
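Giardia lamblia trophozoites (100 cells/well) were incubated with compounds for 48 h at 37 deg C under anaerobic conditions. Viability was read as ATP content by one-step luminescence after 15-30 min at room temperature.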
gsp antag: qHTS for Antagonists of gsp, the Etiologic Mutation Responsible for Fibrous Dysplasia/McCune-Albright Syndrome: qHTS; hit rate 0.4% among 340,000; gsp-mutant cells, cAMP HTRF, 30 min; Potency, µM (titrated, usually from 76.9 µM), most hits filed as inhibitors; calls by dose curve; cell line not stated here;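 further: intracellular cAMP measured with PDE inhibitor Ro 20-1724 present during compound exposure; nearly all actives have a fitted effect of over 65% in size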
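G418-selected cells were plated in DMEM/10% FBS for 16-24 h at 37C, then treated with compounds plus the PDE inhibitor […] (300 uM solution added) for 30 min at 37C. Intracellular cAMP was measured by HTRF after 30 min lysis at room temperature.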
RXFP1 agonist: qHTS Assay for Agonists of the Relaxin Receptor RXFP1; HEK293T-RXFP1 cAMP TR-FRET, 30 min; response scale: percent of porcine relaxin response, buffer zero; Potency, µM (series often up to 57.5 µM), usual class: activators; hit rate 0.3% among 370,000; active means well fitted activation curve with a large enough effect; inconclusive means small, poorly fitted or top-dose-only effect; further: nearly all actives have a fitted effect of over 60% in size
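HEK293 cells stably expressing RXFP1, treated 30 min at 37C with compounds plus PDE4 inhibitor Ro 20174; cAMP measured by HTRF TR-FRET. Normalized to buffer and 29 nM porcine relaxin; EC50 by Hill fit.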
Large screens that a line does not name were inactive.

CCOc1ccc(NC(=O)C2CCN(S(C)(=O)=O)CC2)cc1	gsp ag inconclusive
COc1ccc(/C=C/C(=O)C2(O)CCCCC2)cc1OC	none
COc1cccc(CN2CC(C(=O)NCc3cccc(N4CCCC4)c3)CCC2=O)c1 (stereo not given)	gsp antag 3.16µM
CCN1CC(CN(C)Cc2nc(-c3ccc(C(F)(F)F)cc3)oc2C)CC1=O (stereo not given)	none
COc1ccc(CC(=O)Oc2ccccc2C)cc1	none
Cc1[nH][nH]c(=O)c1C(c1c(C)[nH][nH]c1=O)c1cn(Cc2ccc(F)cc2)c2ccccc12	Coupling enz -47
COC(=O)c1ccc(/C(O)=C(\C#N)c2nc3ccccc3s2)cc1	gsp antag 18µM
C/C=C\C1=C(CO)C(=O)[C@@H]2OC2C1=O (stereo not given in full)	none (no result: gsp ag, RXFP1 antagonist, Giardia killer, gsp antag, RXFP1 agonist)
O=C(Nc1nnc(SCc2ccc(F)cc2)s1)C1Cc2ccccc2CN1C(=O)c1ccco1 (stereo not given)	RXFP1 antagonist -64.1
COc1ccc2[nH]c(CN3CCC(CO)(CCOc4ccccc4)CC3)c(C)c2c1	RXFP1 antagonist -71
CCOC(=O)[C@@H]1[C@H]2COc3ccc(Br)cc3[C@@H]2N2C(=O)N(c3ccc(Cl)cc3)C(=O)[C@]12C	none (no result: RXFP1 antagonist, Coupling enz, RXFP1 agonist)
COc1ccc(N(CC(=O)N/N=C/c2ccc(OC)cc2OC)S(=O)(=O)c2ccccc2)cc1	gsp antag 32µM
O=[N+]([O-])c1ccc(Sc2cccc3cccnc23)c2cccnc12	Coupling enz -34
COc1ccc(CN2CCN(C(c3ccc(F)cc3)c3ccc(F)cc3)CC2)c(OC)c1OC	RXFP1 antagonist -106, gsp antag inconclusive (no result: gsp ag, Coupling enz, RXFP1 agonist)
Cc1cc(C(=O)OCC(=O)Nc2ccc(S(N)(=O)=O)cc2)c2ccccc2n1	Giardia killer inconclusive
Cc1cc(SCC(=O)N/N=C/c2ccc(O)c(O)c2)nc2ccccc12	RXFP1 antagonist -67.0
COc1cccc(-c2noc(C3CCCN(C(=O)c4ccccc4OC)C3)n2)c1 (stereo not given)	gsp antag 35µM
O=C(CCCn1c(=S)[nH]c2cc3c(cc2c1=O)OCO3)NCc1ccccc1Cl	gsp ag inconclusive, RXFP1 antagonist -108, RXFP1 agonist inconclusive
O=C(CNc1cccc2ccccc12)N/N=C/c1ccc([N+](=O)[O-])o1	gsp ag inconclusive, Giardia killer -96
O=C(CCCCCNc1nc(=S)[nH]c2ccccc12)NCCc1c[nH]c2ccccc12	gsp ag inconclusive (no result: RXFP1 antagonist)
Cc1ncc([N+](=O)[O-])n1CCOC(=O)NC(NCc1ccccc1Cl)C(Cl)(Cl)Cl (stereo not given)	Giardia killer -119
COc1ccccc1C1C2=C(CC(C)(C)CC2=O)N(CC(=O)O)C2=C1C(=O)CC(C)(C)C2	none
CCOC(=O)/C(=N/Nc1ccccc1)N1CCCc2ccccc21	gsp ag inconclusive
Cc1ccc(OCCC(=O)OCC(=O)c2c(N)n(CC(C)C)c(=O)n(C)c2=O)cc1	none (no result: Coupling enz)
COc1ccc(-n2c(CCC(=O)O)ccc2-c2ccc(F)cc2)c(OC)c1	gsp antag 35µM
CC(C)CC(=O)N1CCN(Cc2ccc3ccccc3c2)CC1	none
CC(C)NC[C@@H](O)c1ccc(O)c(O)c1	Coupling enz -31.0, RXFP1 agonist inconclusive (no result: gsp ag, RXFP1 antagonist)
Cc1cc2c(cc1S(=O)(=O)N(C)CC(=O)Nc1cccc(C#N)c1)OCC(=O)N2	none (no result: gsp ag, Coupling enz, Giardia killer, gsp antag)
CC(=O)c1ccc(NC(=O)CSc2nnc(-c3ccco3)c(-c3ccco3)n2)cc1	RXFP1 antagonist -71
COc1ccc(-c2cc(C(=O)Nc3cccc(O)c3)on2)cc1OC	none (no result: gsp ag, Coupling enz, Giardia killer, gsp antag)
CC(C)C[C@H](NC(=O)[C@@H]1CCC(=O)N1)C(=O)N[C@@H](Cc1ccc(O)cc1)C(=O)N[C@@H](CCC(=O)O)C(=O)N[C@@H](CC(N)=O)C(=O)N[C@@H](CCCCN)C(=O)N1CCC[C@H]1C(=O)N[C@@H](CCCN=C(N)N)C(=O)N[C@@H](CCCN=C(N)N)C(=O)N1CCC[C@H]1C(=O)N[C@@H](Cc1ccc(O)cc1)C(=O)O	none (no result: gsp ag, RXFP1 antagonist, Giardia killer, gsp antag, RXFP1 agonist)
O=C(Cc1ccccn1)c1ccc(Cl)cc1	none (no result: gsp ag, RXFP1 antagonist, Coupling enz)
O=C(NC1CC1)c1nc2c(nnn2Cc2ccccc2Cl)c(=O)[nH]1	gsp ag inconclusive
Cc1cc2nc(-c3ccc(SCc4ccc(C(=O)O)cc4)nc3)[nH]c2cc1C	RXFP1 antagonist -97.7
O=C(c1ccc(N2CCN(C(=O)c3ccccc3Br)CC2)cc1)c1cccc(F)c1	gsp ag inconclusive, gsp antag inconclusive (no result: Coupling enz)
O=C1C(Nc2ccccc2)=C(N2CCCCC2)C(=O)c2ccccc21	Coupling enz -49.5
Cc1[nH]n(-c2ccccc2)c(=O)c1Sc1ccc(Cl)cc1	none
O=C(CCS(=O)(=O)c1nc(-c2cccs2)cc(C(F)(F)F)n1)Nc1ccc(F)c(Cl)c1	RXFP1 antagonist -60 (no result: gsp ag, Coupling enz, Giardia killer, gsp antag)
CCC(=NCc1ccccc1)C1=C(O)C(C(=O)OC)C(C)(C)CC1=O (stereo not given)	none
COCCNc1ncnc2ccc(-c3ccc(C(=O)N(C)C)cc3)cc12	none (no result: gsp ag, RXFP1 antagonist, Giardia killer, gsp antag, RXFP1 agonist)
CC(C)OC(=O)c1ccc(NCc2cc(O)ccc2O)cc1	RXFP1 antagonist -63 (no result: Coupling enz, RXFP1 agonist)
COCCNC(=O)c1cc2oc3ccccc3c2n1C	none
COc1ccc2[nH]c(=O)c(CNc3cccc(C)c3)cc2c1	Coupling enz -38.9 (no result: RXFP1 antagonist)
Cc1ccc(NC(=O)C2CCCN2S(=O)(=O)c2ccc(-c3ccc(=O)[nH]n3)s2)c(C)c1 (stereo not given)	none
O=C(c1ccccc1)N1CCN(c2ccc(NCc3ccc4c(c3)OCO4)cc2)CC1	none
Cc1cc(C(=O)CSc2nncs2)c(C)n1-c1c(C)n(C)n(-c2ccccc2)c1=O	none
CCN(CC)CCCNC(=O)C(C)n1nc(C)n2c(cc3occc32)c1=O (stereo not given)	none (no result: gsp ag, RXFP1 antagonist, Coupling enz, Giardia killer, gsp antag)
Cc1ccc(NC(=O)c2ccccc2)cc1	none
Cc1[nH][nH]c(=O)c1C(c1c(C)[nH][nH]c1=O)c1cn(Cc2ccc(Cl)c(Cl)c2)c2ccccc12	Coupling enz -49
CC(=O)NC1=C(Nc2ccc(N(C)C)cc2)C(=O)c2ccccc2C1=O	gsp ag inconclusive, gsp antag inconclusive
COc1ccc(Nc2c([N+](=O)[O-])ccc3c2=NC2(CCCCC2)N=3)cc1	Coupling enz -34, gsp antag inconclusive
NC(=O)c1ccc(Oc2cccc3cccnc23)c([N+](=O)[O-])c1	none
CCOC(=O)c1cc(-c2ccccc2)sc1NC(=O)CN1C(=O)c2ccccc2C1=O	none (no result: Coupling enz, RXFP1 agonist)
Cc1ccc(S(=O)(=O)Nc2nnc(C3CCCCC3)s2)cc1	none
c1ccc(-c2nnc(N3CCN(c4ccccn4)CC3)c3ccccc23)cc1	none
COc1ccccc1CCC(=O)NC1CCCN(c2ccc(C(F)(F)F)cn2)C1 (stereo not given)	RXFP1 antagonist -99 (no result: Coupling enz)
Cc1cc(S(=O)(=O)Nc2ccc(C(=O)NCC3(N4CCCCC4)CCCCC3)cc2)ccc1F	RXFP1 antagonist -76.8 (no result: Coupling enz)
